From PubChem BioAssay
Several values for one entry are separate records, joined by “and”; a condition that tells them apart may be missing. Identical values can stand only once. Activity calls are given as the source filed them.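 The calls were made as follows, unless noted: active = thallium flux through the channel raised or lowered by more than 3 SD from vehicle-only wells, actives on both sides; inactive = the rest.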

Columns and labels:
[1] = stimulators of nuclear beta-catenin in C2C12, primary screen, imaging, WNT3A-conditioned medium, mouse C2C12, NPC library (AID 1117326; in the data active = nuclear beta-catenin stimulation mostly above about 4.2%, no sharp cut-off; inactive = mostly below about 10%); conditions: stronger effect = higher value
[2] = stimulators of insulin release from INS-1E, primary screen, cell-based, 5 mM glucose, NPC library (AID 1117329;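 active = compound raises insulin release from rat beta cells at 5 mM glucose, no numeric limit stated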); conditions: rat INS-1E insulin secretion, at 10 µM, stronger effect = higher value
[3] = growth inhibition of GSK3B-pretreated HCT116 cells – cell-based, CellTiter-Glo, 0.2 to 20 µM (AID 1117336;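 active = compounds lowering colon cancer cell viability after pretreatment blocking the GSK3B kinase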); conditions: HCT116 viability after GSK3B inhibitor, at 20 µM, stronger effect = higher value
[4] = inhibition of endothelial tube formation, primary screen, imaging, VEGF stimulated, CD31 staining, tube area, NPC library (AID 1117340;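 active = compound that reduces growth-factor-driven endothelial tube area in a mixed cell culture, no cutoff stated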); conditions: VEGF-stimulated ADSC/ECFC co-culture, at 10 µM, stronger effect = higher value
[5] = glucagon-like peptide 1 release enhancers, primary assay, NCI-H716 cell line, NPC library (AID 1117341;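 active = compound raises GLP1 secretion from the human gut endocrine cells, with no numeric limit stated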); conditions: NCI-H716 cells, at 10 µM, stronger effect = higher value
[6] = HCT116 colon cancer cell growth inhibition, primary screen, CellTiter-Glo luminescence, NPC library (AID 1117342;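 active = compounds that lower survival of HCT116 colon cancer cells in the luminescence readout, no numeric limit stated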); conditions: at 20 µM (top of the series)
[7] = CellTiter-Glo luminescent readout of SW480 viability loss, NPC library primary (AID 1117343;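 active = compounds that lower viability of the colon cancer cells in the luminescence readout, with no numeric limit stated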); conditions: CellTiter-Glo luminescence; at 20 µM (top of the series)
[8] = decreased DLD-1 cellular survival, CellTiter-Glo luminescent readout, NPC compound collection, primary HTS (AID 1117346;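 active = compounds that lower survival of DLD-1 colon cancer cells in the luminescence readout, no cutoff given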); conditions: DLD-1 viability, CellTiter-Glo luminescence; at 20 µM (top of the series)
[9] = molecular target: 6-phosphogluconate dehydrogenase, decarboxylating (Homo sapiens) (UniProt P52209); assay: 6PGD enzyme inhibitors, primary screen, biochemical, human, recombinant enzyme, NADPH absorbance (AID 1159550;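 active = at least 20% inhibition of 6-phosphogluconate dehydrogenase activity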); conditions: recombinant 6PGD, NADPH absorbance 341 nm; at 10 µM; stronger effect = higher value
[10] = modulation of C. elegans fzo-1 (AID 1259413; call rule not given here;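 also: fzo-1 mutant C. elegans worms in liquid wells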); conditions: C. elegans fzo-1 modulator screen, mean read-out; stronger effect = higher value
[11] = differential killing of epithelial or mesenchymal cells, primary screen, imaging, PC-3E GFP, TEM4-18 mCherry, co-culture (AID 1345086;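 active = compounds killing one labelled cell type while sparing the other, by normalised counts and ratio limits, not self-fluorescent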;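 as to all read-outs here: cells exposed to compound for 72 h before imaging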;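 as to red/green cell ratio (normalised): normalised mesenchymal count divided by normalised epithelial count so high means epithelial killing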); conditions: imaging cell counts, at 1 µM; for red/green cell ratio (normalised): actives lie on both sides, counts scaled to control wells, 1 = unselective
[12] = survival rescue of mitochondrial mutant cells in low glucose, primary screen, MELAS cybrids, Rieske KO mouse fibroblasts, CellTiter-Glo (AID 1508586;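 active = mean z-score across replicates of 1.96 or higher in either the MELAS or the Rieske mutant cell line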;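 also: z relative to plate mean and SD of compound and empty wells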)
[13] = molecular target: NAD(+) hydrolase SARM1 (Homo sapiens) (UniProt Q6SZW1); assay: SARM1 TIR NADase inhibitors, cell lysate, NAD-Glo luminescence (AID 1508614;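 active = compound whose remaining NAD level is above about 45 nM, limit read from the data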;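 also: higher remaining NAD means stronger inhibition of SARM1 NADase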); conditions: SAM-TIR HEK293T lysate NADase, at 1 µM, stronger effect = higher value
[14] = molecular target: Mitogen-activated protein kinase 7 (Homo sapiens) (UniProt Q13164); assay: ERK5 transactivation activators in reporter cells, primary screen, cell-based, HTS (AID 1508626;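 active = luciferase signal above three times the same-plate solvent-only control wells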;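 also: luciferase driven by Gal4-ERK5 fusion binding five Gal4 sites before minimal TATA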); conditions: HeLa Gal4-ERK5 transactivation, 18 h, at 5 µM, stronger effect = higher value
F380Y = assay: modulators of BK channel variants, profiling panel, selectivity assay, cell-based, U2OS BacMam, thallium flux, beta subunits (AID 1259406); conditions: at 30 µM;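 also: initial slope of Thallos dye fluorescence rise after thallium is added; log ratio against the mean of 0.3% DMSO vehicle wells on the same plate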
F380Y/beta1 = assay: as above; conditions: at 30 µM
F380Y/beta2Delta = assay: as above; conditions: at 30 µM
[15] = ICB984 medulloblastoma cell growth inhibition, synergistic combos for chromothripsis tumors, cisplatin or BGB combos (AID 1671451; call rule not given here;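 also: cells exposed for 96 hours before readout; 0% = vehicle DMSO and 100% = killing by high DMSO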); conditions: ICB984 medulloblastoma cells, drug combinations, stronger effect = higher value
[16] = measured here: epithelial PC-3E GFP cell survival
[17] = measured here: mesenchymal TEM4-18 mCherry cell survival
[18] = MELAS cybrid survival, CellTiter-Glo 48 h, stronger effect = higher value
[19] = Rieske KO mouse fibroblast survival, CellTiter-Glo 72 h

Chain of NAD(+) hydrolase SARM1 (Homo sapiens) (Q6SZW1 whole entry, looked up, the tested form may be a part): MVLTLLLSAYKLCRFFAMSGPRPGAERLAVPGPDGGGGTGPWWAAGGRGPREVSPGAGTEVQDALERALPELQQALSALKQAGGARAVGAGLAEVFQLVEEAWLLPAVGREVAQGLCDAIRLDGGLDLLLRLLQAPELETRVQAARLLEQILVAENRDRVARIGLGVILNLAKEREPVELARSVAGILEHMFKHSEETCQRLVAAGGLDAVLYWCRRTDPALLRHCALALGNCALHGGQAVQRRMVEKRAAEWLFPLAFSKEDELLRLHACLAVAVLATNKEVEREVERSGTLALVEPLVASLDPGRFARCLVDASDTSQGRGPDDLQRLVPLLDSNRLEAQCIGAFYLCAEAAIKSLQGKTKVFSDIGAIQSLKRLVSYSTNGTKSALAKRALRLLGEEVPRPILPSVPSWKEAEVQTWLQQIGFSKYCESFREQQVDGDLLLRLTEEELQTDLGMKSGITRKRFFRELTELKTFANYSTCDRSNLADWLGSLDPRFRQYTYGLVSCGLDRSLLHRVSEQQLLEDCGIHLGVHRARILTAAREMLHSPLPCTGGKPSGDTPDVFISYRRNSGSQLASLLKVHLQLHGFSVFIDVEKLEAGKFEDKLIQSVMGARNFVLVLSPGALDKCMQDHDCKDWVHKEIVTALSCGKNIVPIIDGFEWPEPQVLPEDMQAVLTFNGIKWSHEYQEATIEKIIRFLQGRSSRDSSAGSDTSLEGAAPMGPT
Chain of 6-phosphogluconate dehydrogenase, decarboxylating (Homo sapiens) (P52209 whole entry, looked up): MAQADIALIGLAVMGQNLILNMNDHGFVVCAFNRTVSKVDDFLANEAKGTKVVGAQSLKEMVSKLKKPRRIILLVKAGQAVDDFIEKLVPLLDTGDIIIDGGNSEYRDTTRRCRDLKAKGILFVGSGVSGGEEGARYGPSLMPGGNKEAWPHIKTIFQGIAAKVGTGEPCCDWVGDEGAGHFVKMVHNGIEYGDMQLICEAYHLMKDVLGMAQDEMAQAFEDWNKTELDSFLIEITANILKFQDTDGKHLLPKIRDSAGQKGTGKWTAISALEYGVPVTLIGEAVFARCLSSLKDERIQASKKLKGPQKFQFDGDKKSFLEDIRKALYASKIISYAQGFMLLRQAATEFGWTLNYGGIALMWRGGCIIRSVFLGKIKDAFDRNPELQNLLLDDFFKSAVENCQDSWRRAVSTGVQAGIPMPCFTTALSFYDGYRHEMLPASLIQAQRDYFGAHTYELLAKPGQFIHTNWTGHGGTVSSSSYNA
Chain of Mitogen-activated protein kinase 7 (Homo sapiens) (Q13164 whole entry, looked up, the tested form may be a part): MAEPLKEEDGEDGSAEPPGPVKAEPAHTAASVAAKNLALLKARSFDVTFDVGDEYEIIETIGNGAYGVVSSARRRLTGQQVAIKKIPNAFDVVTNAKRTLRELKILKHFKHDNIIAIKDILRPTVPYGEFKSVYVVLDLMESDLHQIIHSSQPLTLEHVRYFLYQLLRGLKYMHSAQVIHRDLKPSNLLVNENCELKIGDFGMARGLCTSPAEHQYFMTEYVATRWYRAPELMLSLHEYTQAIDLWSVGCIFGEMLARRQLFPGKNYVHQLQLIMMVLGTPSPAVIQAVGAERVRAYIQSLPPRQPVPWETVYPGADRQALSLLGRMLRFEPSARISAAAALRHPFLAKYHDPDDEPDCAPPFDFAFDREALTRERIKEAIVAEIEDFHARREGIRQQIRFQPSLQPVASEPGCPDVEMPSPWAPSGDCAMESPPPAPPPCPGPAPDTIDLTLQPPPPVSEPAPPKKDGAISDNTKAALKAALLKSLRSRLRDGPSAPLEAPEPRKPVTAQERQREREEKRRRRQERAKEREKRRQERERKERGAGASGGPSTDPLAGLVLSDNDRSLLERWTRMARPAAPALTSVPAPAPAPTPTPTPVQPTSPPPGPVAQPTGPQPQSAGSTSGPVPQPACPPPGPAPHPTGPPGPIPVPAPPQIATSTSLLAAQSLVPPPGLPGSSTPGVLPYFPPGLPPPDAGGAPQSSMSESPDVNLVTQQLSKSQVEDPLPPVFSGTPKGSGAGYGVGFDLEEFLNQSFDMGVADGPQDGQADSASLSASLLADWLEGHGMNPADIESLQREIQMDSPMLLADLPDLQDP

Question: Which results are given for `CCCCCN=C(N)N/N=C/c1c[nH]c2ccc(OC)cc12`?
Answer: nuclear beta-catenin stimulation ([1]; at 10 µM): -2.1% (inactive); nuclear beta-catenin stimulation ([1]; stimulation, at 2 µM): 5.8%; insulin secretion stimulation [2]: 57.5% (active); viability decrease [3]: 118% (active); tube area decrease [4]: 111% (active); GLP1 secretion stimulation [5]: 53.2% (active); inhibition of viability [6]: 125% (active); viability decrease (inhibition) [7]: 159% (active); viability decrease (inhibition) [8]: 102% (active); inhibition [9]: -7.67% (inactive); mean signal [10]: 250 (inactive); red/green cell ratio (normalised) [11]: 1.12 (inactive); normalised cell number [11, 16]: 0.96; normalised cell number [11, 17]: 1.08; z-score [12, 18]: 0.364 (inactive); z-score [12, 19]: 1.74; remaining NAD [13]: 10 nM (inactive); luciferase signal [14]: 68 AU (inactive)

Question: Which results are given for `CCC(C)(C)C(=O)O[C@H]1C[C@@H](C)C=C2C=C[C@H](C)[C@H](CC[C@@H]3C[C@@H](O)CC(=O)O3)[C@H]21`?
Answer: nuclear beta-catenin stimulation ([1]; at 10 µM): 15.9% (inactive); nuclear beta-catenin stimulation ([1]; stimulation, at 2 µM): 7.6%; insulin secretion stimulation [2]: 13.1% (inactive); viability decrease [3]: 95.1% (active); tube area decrease [4]: 91% (active); GLP1 secretion stimulation [5]: 28% (active); inhibition of viability [6]: 86% (active); viability decrease (inhibition) [7]: 119% (active); viability decrease (inhibition) [8]: 77.8% (active); inhibition [9]: 2.59% (inactive); mean signal [10]: 230 (inactive); red/green cell ratio (normalised) [11]: 0.86 (inactive); normalised cell number [11, 16]: 0.75; normalised cell number [11, 17]: 0.65; z-score [12, 18]: -2.63 (inactive) and -1.16 (inactive); z-score [12, 19]: -0.283 and -0.755; remaining NAD [13]: 10 nM (inactive); luciferase signal [14]: 220 AU (inactive); log fold change Tl+ flux (F380Y): 0.085 (inactive); log fold change Tl+ flux (F380Y/beta1): 0.0381 (inactive); log fold change Tl+ flux (F380Y/beta2Delta): 0.0908 (active)

Question: For `CCCCC(O)/C=C(C)/C=C/C=C/C(=O)N1CCCC1=O` (stereo unspecified), which nuclear beta-catenin stimulation ([1]; at 10 µM) is on record?
Answer: -1% (inactive)

Question: And the nuclear beta-catenin stimulation ([1]; stimulation, at 2 µM)?
Answer: -0.4%

Question: What about the insulin secretion stimulation [2] of the same compound?
Answer: 0.3% (inactive)

Question: And the viability decrease [3]?
Answer: 1.6% (inactive)

Question: What about the tube area decrease [4] of the same compound?
Answer: 17.5% (inactive)

Question: And the GLP1 secretion stimulation [5]?
Answer: 1.3% (inactive)

Question: What about the inhibition of viability [6] of the same compound?
Answer: 37.5% (inactive)

Question: What about the viability decrease (inhibition) [7] of the same compound?
Answer: 59.3% (active)

Question: And the viability decrease (inhibition) [8]?
Answer: -19.2% (inactive)

Question: Which nuclear beta-catenin stimulation ([1]; at 10 µM) does the source give for `CC1(C)S[C@@H]2[C@H](NC(=O)Cc3ccccc3)C(=O)N2[C@H]1C(=O)O` (tested in a mixture with another compound) here?
Answer: 0.8% (inactive)

Question: And the nuclear beta-catenin stimulation ([1]; stimulation, at 2 µM)?
Answer: -0.3%

Question: What about the insulin secretion stimulation [2] of the same compound?
Answer: -0.8% (inactive)

Question: What about the viability decrease [3] of the same compound?
Answer: -4.9% (inactive)

Question: And the tube area decrease [4]?
Answer: -6.3% (inactive)

Question: And the GLP1 secretion stimulation [5]?
Answer: -3.4% (inactive)

Question: And the inhibition of viability [6]?
Answer: -7.93% (inactive)

Question: And the viability decrease (inhibition) [7]?
Answer: -25.3% (inactive)

Question: And the viability decrease (inhibition) [8]?
Answer: -12.1% (inactive)

Question: What does the source list for `Nc1nc2c(ncn2COCCO)c(=O)[nH]1`?
Answer: nuclear beta-catenin stimulation ([1]; at 10 µM): 3% (inactive); nuclear beta-catenin stimulation ([1]; stimulation, at 2 µM): -1%; insulin secretion stimulation [2]: 0.5% (inactive); viability decrease [3]: -0.3% (inactive); tube area decrease [4]: 8.6% (inactive); GLP1 secretion stimulation [5]: -0.5% (inactive); inhibition of viability [6]: -3.47% (inactive); viability decrease (inhibition) [7]: 23.2% (inactive); viability decrease (inhibition) [8]: -16.2% (inactive); inhibition [9]: 18.2% (inactive); mean signal [10]: 281 (inactive); red/green cell ratio (normalised) [11]: 1.25 (inactive); normalised cell number [11, 16]: 1.01; normalised cell number [11, 17]: 1.26; z-score [12, 18]: -0.252 (inactive) and -0.378 (inactive) and 0.479; z-score [12, 19]: 0.554 and 0.269 and 2.37; remaining NAD [13]: 10 nM (inactive); luciferase signal [14]: 40 AU (inactive); inhibition ([15]; BGB IC20 combo, at 0.005 µM): 14.3% and 0.139%; inhibition ([15]; BGB IC40 combo, at 0.005 µM): -30.6% and -19%; inhibition ([15]; BGB IC40 combo, at 0.05 µM): -33.3% and -34.4%; inhibition ([15]; at 0.5 µM): -25.4% (inactive) and -25.1% (inactive); inhibition ([15]; cisplatin combo, at 0.05 µM): -37% and -39.3%; inhibition ([15]; cisplatin combo, at 0.5 µM): -27.7% and -16.9%; inhibition ([15]; cisplatin combo, at 5 µM): -26.2% and -27.5%; inhibition ([15]; measured here: 5 uM single agent, at 5 µM): -25.9% and 2.01%; log fold change Tl+ flux (F380Y): 0.00551 (inactive); log fold change Tl+ flux (F380Y/beta1): -0.0568 (inactive); log fold change Tl+ flux (F380Y/beta2Delta): 0.0127 (inactive)
